Screening results deposited in PubChem by National Center for Advancing Translational Sciences (NCATS).
Pol kappa inh-1: DNA polymerase kappa (human) inhibition; AID 588579; Potency, µM (top dose mostly 107 µM), for inactives: at the highest dose activity, negative = inhibition, usual class: inhibitors; 400,000 tested, 0.53% active; Q9UBT6; purified Pol kappa, fluorescent DNA synthesis assay, 10 min; note: potency is the fitted concentration of half-maximal effect; % is set by controls: 0 for no effect and ±100 for the full control effect
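10 nM Pol kappa preincubated 15 min at room temperature with compounds, then reaction started with substrate at 50 nM final. Fluorescence read kinetically at 0 and 10 min; buffer-only wells served as negative control.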
Pol beta inh: DNA polymerase beta (human) inhibition; P06746; Pol beta primer extension/strand displacement, fluorescence kinetic; Potency, µM (titrated, usually from 114 µM), inactives show at the highest dose activity change, negative = inhibition, most hits filed as inhibitors; 340,000 tested, 1.3% active; note: potency is the fitted concentration of half-maximal effect; % is set by controls: 0 for no effect and ±100 for the full control effect
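Pol beta (10 nM) and compounds were preincubated 15 min at room temperature, then 50 nM substrate (final) started primer extension/strand displacement. Reads were taken at 0 and 10 min; concentration-response data were fitted to a four-parameter Hill equation.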
Pol eta inh-1: DNA polymerase eta (human) inhibition; Q9Y253; recombinant Pol eta, fluorescent DNA replication assay; 390,000 tested, 1.2% active; Potency, µM (series often up to 114 µM), for inactives: at the highest dose activity change, negative = inhibition, most hits filed as inhibitors; note: potency is the fitted concentration of half-maximal effect; % is set by controls: 0 for no effect and ±100 for the full control effect
Target sequence (Q9Y253 whole entry, looked up): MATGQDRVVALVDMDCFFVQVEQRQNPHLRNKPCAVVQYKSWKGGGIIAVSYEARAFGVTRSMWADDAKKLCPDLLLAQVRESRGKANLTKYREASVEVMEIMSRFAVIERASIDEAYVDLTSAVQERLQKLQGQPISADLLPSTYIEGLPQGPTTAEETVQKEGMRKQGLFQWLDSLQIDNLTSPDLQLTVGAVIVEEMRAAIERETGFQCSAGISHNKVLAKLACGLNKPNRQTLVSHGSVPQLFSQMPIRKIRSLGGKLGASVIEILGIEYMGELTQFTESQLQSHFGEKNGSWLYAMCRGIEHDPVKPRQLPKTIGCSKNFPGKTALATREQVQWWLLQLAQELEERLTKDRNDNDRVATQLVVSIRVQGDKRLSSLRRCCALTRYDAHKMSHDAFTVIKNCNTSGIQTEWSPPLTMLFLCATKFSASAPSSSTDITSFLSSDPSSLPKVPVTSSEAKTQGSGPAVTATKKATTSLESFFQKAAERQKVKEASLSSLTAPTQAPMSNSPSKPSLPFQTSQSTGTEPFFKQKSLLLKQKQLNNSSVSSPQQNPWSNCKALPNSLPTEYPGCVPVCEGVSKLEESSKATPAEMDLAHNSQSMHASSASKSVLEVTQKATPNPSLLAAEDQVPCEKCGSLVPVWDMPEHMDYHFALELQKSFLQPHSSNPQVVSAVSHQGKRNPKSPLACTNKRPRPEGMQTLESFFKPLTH
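Fluorescent replication assay: 50 nM final substrate added after a 15 min room-temperature compound preincubation with 10 nM enzyme. Signal taken at 0 min and again at 10 min.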
TDP1 block: inhibitors of human tyrosyl-DNA phosphodiesterase TDP1 | Q9NUW8 | recombinant TDP1, AlphaScreen DNA substrate cleavage | Potency, µM (highest dose often 130 µM), for inactives: at the top dose activity change, negative = inhibition, usual class: inhibitors | 350,000 tested, 0.28% active | AID 485290; note: potency is the fitted concentration of half-maximal effect; % is set by controls: 0 for no effect and ±100 for the full control effect; nearly all actives have a fitted effect of over 40% in size
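Compounds were preincubated with Tdp1 (1 nM final) for 15 min at room temperature before substrate (15 nM final) started a 5 min reaction; beads (10 ug/ml final) were then added for 10 min before AlphaScreen detection.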
POLI inh: blocks human DNA polymerase iota activity; Q9UNA4; Pol iota fluorescent replication assay, 10 min; Potency, µM (series often up to 115 µM), for inactives: at the top dose activity, negative = inhibition, usual class: inhibitors; 390,000 tested, 1% active; AID 588590; note: potency is the fitted concentration of half-maximal effect
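Fluorescent replication assay read twice, at 0 min and 10 min after adding 50 nM (final) substrate. Enzyme (10 nM) and compounds were first incubated 15 min at room temperature; enzyme-free buffer wells were negative controls.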
GALK inh confirm: galactokinase (human) inhibition, confirmation | shares compounds with Pol eta inh-1 | purified GALK, Kinase-Glo ATP depletion luminescence | Potency, µM (series often up to 115 µM), for the others: at the highest dose activity, negative = inhibition, usual class: inhibitors | 150 tested, 70% active | AID 2015
GALK redox cs: counter-screen for GALK inhibitors: redox cycling H2O2 generation. shares compounds with Pol eta inh-1. Phenol red-HRP H2O2 redox cycling, absorbance 600 nm. Potency, µM (highest dose often 115 µM), without a hit: top-dose activity change, negative = H2O2 signal, actives largely listed as inhibitors. 150 tested, 40% active. AID 2035
HEK293 viability: counter-screen for GALK inhibitors: HEK293 cell cytotoxicity; shares compounds with Pol eta inh-1; HEK-293 viability, ATP luminescence (CellTiter-Glo), 24/48 h; Potency, µM (top dose mostly 46.1 µM), for the others: at the highest dose activity change, negative = cytotoxicity, actives largely listed as inhibitors; 170 tested, 10% active; note: potency is the fitted concentration of half-maximal effect; % is set by controls: 0 for no effect and ±100 for the full control effect
Pol kappa inh-2: Pol kappa (human) inhibition, cherry-pick confirmation. purified Pol-kappa, fluorescent strand-displacement substrate. 920 tested, 76% active. Potency, µM, usual class: inhibitors. shares compounds with Pol eta inh-1; note: potency is the fitted concentration of half-maximal effect
Pol eta inh-2: Pol eta (human) inhibition, cherry-pick confirmation; shares compounds with Pol eta inh-1; 2,600 tested, 64% active; Pol eta primer extension, TAMRA/BHQ fluorescence, 10 min; Potency, µM, most hits filed as inhibitors; note: potency is the fitted concentration of half-maximal effect
Numbers without * were called inactive; ? = inconclusive; . = no result shown; ! = not active in a repeat; [ ] = another dose, or the depositor's remark. Compounds with a hit are over-represented: about 2.4% of the library has one in this group of screens. Calls come from the whole dose curve; as a rule, active = well fitted curve in the direction sought with a large enough effect; inconclusive = small, poorly fitted or top-dose-only effect, or another doubt; inactive = no such curve, though single readings can be large; an effect the other way counts as inactive or inconclusive.

SMILES	Pol kappa inh-1	Pol beta inh	Pol eta inh-1	TDP1 block	POLI inh	Pol kappa inh-2	Pol eta inh-2	others
Cc1ccc(S(=O)(=O)N2CCN(c3nc(Nc4ccccc4O)nc4ccccc34)CC2)cc1	14%	.	.	.	15%	.	.
COc1ccc(C(CC(=O)N2CCOCC2)c2c(OC)cc(OC)c3c(-c4ccccc4)cc(=O)oc23)cc1 (stereo not drawn)	?	35µM*	40µM*	-4%	71µM*	.	?
O=C(O)CN1C(=O)/C(=C\c2cc(Br)ccc2OCc2ccc([N+](=O)[O-])cc2)SC1=S	71µM*	28µM*	28µM*	.	40µM*	27*	?
CCOc1cc(/C=C2/C(=N)N3N=C(C)SC3=NC2=O)ccc1OS(=O)(=O)c1ccc(C)cc1	-19%	-27%	?	2%	?	.	.
NS(=O)(=O)c1ccc(CCNC(=O)CSc2ccsc2[N+](=O)[O-])cc1	?	-1%	22µM*	3%	?	.	?
CCn1nc([N+](=O)[O-])c(C(C#N)c2nc3cc(C(F)(F)F)ccc3s2)c(Cl)c1=O (stereo not drawn)	-10%	56µM*	89µM*	12%	?	60*	.
COc1ccc([C@]23Cc4c(ccc5ccccc45)C(O2)C2=C(CCCC2=O)O3)cc1	.	-2%[22.9 µM]	.	.	.	.	.
COc1ccc(Cl)cc1NC(=O)CCN1C(=O)c2ccccc2Sc2ncccc21	?	?	-3%	5%	-3%	.	.
O=S1(=O)CCO[C@H]2CCCC[C@@H]2N1Cc1ccc(Cl)cc1	-16%	.	.	.	24%	.	.
C=CCn1c(SCc2nc3sc(C(=O)O)c(C)c3c(=O)[nH]2)nnc1-c1ccc(C(C)(C)C)cc1	35µM*	22µM*	7.1µM*	20µM*	?	12*	30*
CN(C)CCCn1c2c3ccccc3ccc2c2oc(=O)c3ccccc3c21	50µM*!	.	?	.	14µM*	.	?
CCOC(=O)C1=C(C)OC2(O)c3ccccc3C(=O)C12O (stereo not drawn)	-5%	-29%	40µM*	1%	1.6µM*	.	.	GALK inh confirm=27µM*;GALK redox cs=19µM*;HEK293 viability=9%
O=C(CN1C(=O)N/C(=C\c2cccn2-c2cccc(C(=O)O)c2)C1=O)Nc1ccccc1F	.	.	.	-7%	.	.	.
COc1ccc(S(=O)(=O)Nc2cccc3cccnc23)c([N+](=O)[O-])c1	0%	.	.	1%	69%	.	.
CC1(OC(=O)C2CCCC2)C(=O)C=C2C=C(c3ccsc3)N(Cc3ccco3)C=C2C1=O (stereo not drawn)	25µM*	?	-14%	18%[12.3 µM]	?	.	2.4*
Cc1ccc2nc(-c3ccc(O)c(O)c3)cn2c1	?	4µM*	22µM*	.	50µM*	.	?
CCN1C(=O)C2(c3ccccc31)c1c(oc3ccc(F)cc3c1=O)C(=O)N2CCCOC (stereo not drawn)	-8%	-17%	-9%	1%	5%	.	.
O=C(CSCc1ccccc1)N1CCN(S(=O)(=O)c2ccc(F)cc2)CC1	1%	-13%	5%	1%	21%	.	.	GALK inh confirm=-7%;GALK redox cs=-1%;HEK293 viability=3%
CC(=O)c1sc2nc(CSc3nnnn3-c3ccccc3)[nH]c(=O)c2c1C	?	13µM*	10µM*	8%	11µM*	.	67*
Cc1c(-c2ccccc2)n(-c2ccccc2O)c2nc3c(c(=O)n(C)c(=O)n3C)n12	-10%	-3%	-14%	1%	?	.	.
COCCOC(=O)c1[nH]c2c(c1C)C(=O)CC(c1ccccc1)C2 (stereo not drawn)	-4%	-18%	-11%	0%	5%	.	.
Cn1nc(C(=O)Nc2ccc(S(=O)(=O)Nc3ncccn3)cc2)ccc1=O	?	-23%	28µM*	.	?	.	67*
COc1ccc(C2=Nn3c(nnc3-c3ccccc3C(F)(F)F)SC2)cc1OC1CCOC1 (stereo not drawn)	?	.	-7%	4%	-7%	4.7*	.
CC(C)c1ccc(NC(=O)c2cc3c(=O)[nH]c4ccccc4c3n2C)cc1	10%	19%	8%	-7%	-6%	.	.
CN(c1ccc(Cl)cc1)S(=O)(=O)c1nnc(NC(=O)c2ccco2)s1	?	?	?	3%	?	?	?
SMILES	Pol kappa inh-1	Pol beta inh	Pol eta inh-1	TDP1 block	POLI inh	Pol kappa inh-2	Pol eta inh-2	others
O=C(N/N=C/c1cn(-c2ccccc2)nc1-c1ccc(F)cc1)c1ccc2c(c1)OCO2	-24%	2%	-7%	5%	2%	.	.
O=C(Nc1cccc(Cl)c1)c1ccc2nc(Cc3ccccc3)oc2c1	-9%[60.1 µM]	2%	-16%	3%	23%	.	.
Cc1cc(C)nc(NS(=O)(=O)c2ccc(-n3cccc3)cc2)n1	79µM*	32µM*	10µM*	-2%	?	.	54*
COc1ccc(OC)c([C@@H]2Nc3ccc(C(=O)O)cc3[C@@H]3C=CC[C@@H]32)c1	-2%[60.1 µM]	-1%	35µM*	.	-7%	34*	85*
COc1ccc(NC(=O)C2CCCN(c3nnc(C)c4c(C)n(-c5ccccc5)nc34)C2)cc1Cl (stereo not drawn)	?	71µM*	35µM*	3%	-30%	17*	?
COc1c(O)c(O)cc2c1oc1c3cc(C)ccc3oc(=O)c21	.	.	.	10%	.	.	.
CN=c1scc(-c2cccs2)n1/N=C/c1ccc(O)c(O)c1O	?	2.8µM*	?	8%	?	.	76*
COc1ccccc1OCCOc1ccc(/C=C2\C(=N)N3N=C(S(C)(=O)=O)SC3=NC2=O)cc1	-3%	?	22µM*	.	-11%	?	?
